# Residue numbers refer to the chain shown, from its start.
# How the values were obtained:
# Experiment in all cases: PBM; 200 nM protein, PBS
# Conditions in all cases: dsDNA, one strand shown
# SIX6 [1] = target: T1, SIX6 (Homo sapiens, UniProt O95475 114-200, L167I)
# T1 sequence: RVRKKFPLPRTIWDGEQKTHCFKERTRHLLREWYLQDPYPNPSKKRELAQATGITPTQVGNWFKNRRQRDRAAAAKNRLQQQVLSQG
# SIX6 [2] = target: T2, SIX6 (Homo sapiens, UniProt O95475 114-200, H141N)
# T2 sequence: T1 sequence with H28N, I54L
# SIX6 [3] = target: T3, SIX6 (Homo sapiens, UniProt O95475 114-200, T165G)
# T3 sequence: T1 sequence with T52G, I54L
# SIX6 [4] = target: T4, SIX6 (Homo sapiens, UniProt O95475 114-200, T165A)
# T4 sequence: T1 sequence with T52A, I54L
# SIX6 [5] = target: T5, SIX6 (Homo sapiens, UniProt O95475 114-200, L167V)
# T5 sequence: T1 sequence with I54V
# SIX6 [6] = target: T6, SIX6 (Homo sapiens, UniProt O95475 114-200, T165I)
# T6 sequence: T1 sequence with T52I, I54L
# SIX6 [7] = target: T7, SIX6 (Homo sapiens, UniProt O95475 114-200, L167M)
# T7 sequence: T1 sequence with I54M
# SIX6 [8] = target: T8, SIX6 (Homo sapiens, UniProt O95475 114-200, L143M)
# T8 sequence: T1 sequence with L30M, I54L
# SIX6 [9] = target: T9, SIX6 (Homo sapiens, UniProt O95475 114-200, T139Q)
# T9 sequence: T1 sequence with T26Q, I54L
# SIX6 [10] = target: T10, SIX6 (Homo sapiens, UniProt O95475 114-200)
# T10 sequence: T1 sequence with I54L
# SIX6 [11] = target: T11, SIX6 (Homo sapiens, UniProt O95475 114-200, T165P)
# T11 sequence: T1 sequence with T52P, I54L
# HOXA7 [12] = target: HOXA7 (Homo sapiens, UniProt P31268 116-202)
# Sequence of HOXA7 (Homo sapiens, UniProt P31268 116-202) (P31268 116-202): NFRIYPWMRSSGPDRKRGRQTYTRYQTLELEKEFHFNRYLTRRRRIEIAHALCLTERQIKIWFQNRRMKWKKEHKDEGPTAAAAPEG
# SIX6 [13] = target: T12, SIX6 (Homo sapiens, UniProt O95475 114-200, L143I)
# T12 sequence: T1 sequence with L30I, I54L
# HOXA7 [14] = target: HOXA7 (Homo sapiens, UniProt P31268 116-202, W177C)
# Sequence of HOXA7 (Homo sapiens, UniProt P31268 116-202, W177C) (P31268 116-202 W177C): as the sequence (P31268 116-202) above, with W62C counted along it
sequence,measurement,setting,value
CATATCAA,binding signal,SIX6 [1],"11.2 upbm affinity estimate (log intensity, higher = more binding, comparable within an allelic series)"
same,binding signal,SIX6 [2],"11.1 upbm affinity estimate (log intensity, higher = more binding, comparable within an allelic series)"
same,binding signal,SIX6 [3],"11.2 upbm affinity estimate (log intensity, higher = more binding, comparable within an allelic series)"
same,binding signal,SIX6 [4],"11.2 upbm affinity estimate (log intensity, higher = more binding, comparable within an allelic series)"
same,binding signal,SIX6 [5],"10.9 upbm affinity estimate (log intensity, higher = more binding, comparable within an allelic series)"
same,binding signal,SIX6 [6],"11 upbm affinity estimate (log intensity, higher = more binding, comparable within an allelic series)"
CTGACACC,binding signal,SIX6 [1],"10.3 upbm affinity estimate (log intensity, higher = more binding, comparable within an allelic series)"
same,binding signal,SIX6 [7],"9.83 upbm affinity estimate (log intensity, higher = more binding, comparable within an allelic series)"
same,binding signal,SIX6 [4],"11.1 upbm affinity estimate (log intensity, higher = more binding, comparable within an allelic series)"
ATATCAAG,binding signal,SIX6 [1],"11.1 upbm affinity estimate (log intensity, higher = more binding, comparable within an allelic series)"
same,binding signal,SIX6 [8],"11 upbm affinity estimate (log intensity, higher = more binding, comparable within an allelic series)"
same,binding signal,SIX6 [3],"11.1 upbm affinity estimate (log intensity, higher = more binding, comparable within an allelic series)"
same,binding signal,SIX6 [5],"10.9 upbm affinity estimate (log intensity, higher = more binding, comparable within an allelic series)"
same,binding signal,SIX6 [6],"10.9 upbm affinity estimate (log intensity, higher = more binding, comparable within an allelic series)"
AGGTGTCA,binding signal,SIX6 [1],"10.4 upbm affinity estimate (log intensity, higher = more binding, comparable within an allelic series)"
same,binding signal,SIX6 [7],"9.88 upbm affinity estimate (log intensity, higher = more binding, comparable within an allelic series)"
same,binding signal,SIX6 [3],"11.2 upbm affinity estimate (log intensity, higher = more binding, comparable within an allelic series)"
same,binding signal,SIX6 [9],"11.1 upbm affinity estimate (log intensity, higher = more binding, comparable within an allelic series)"
same,binding signal,SIX6 [4],"11.2 upbm affinity estimate (log intensity, higher = more binding, comparable within an allelic series)"
ATCCAATA,binding signal,SIX6 [1],"10.4 upbm affinity estimate (log intensity, higher = more binding, comparable within an allelic series)"
same,binding signal,SIX6 [2],"10.3 upbm affinity estimate (log intensity, higher = more binding, comparable within an allelic series)"
same,binding signal,SIX6 [7],"10.2 upbm affinity estimate (log intensity, higher = more binding, comparable within an allelic series)"
same,binding signal,SIX6 [8],"10.3 upbm affinity estimate (log intensity, higher = more binding, comparable within an allelic series)"
same,binding signal,SIX6 [3],"10.4 upbm affinity estimate (log intensity, higher = more binding, comparable within an allelic series)"
same,binding signal,SIX6 [9],"10.5 upbm affinity estimate (log intensity, higher = more binding, comparable within an allelic series)"
same,binding signal,SIX6 [4],"10.4 upbm affinity estimate (log intensity, higher = more binding, comparable within an allelic series)"
same,binding signal,SIX6 [5],"10.2 upbm affinity estimate (log intensity, higher = more binding, comparable within an allelic series)"
same,binding signal,SIX6 [10],"10.3 upbm affinity estimate (log intensity, higher = more binding, comparable within an allelic series)"
same,binding signal,SIX6 [6],"10.2 upbm affinity estimate (log intensity, higher = more binding, comparable within an allelic series)"
GGTGTCAA,binding signal,SIX6 [1],"10.4 upbm affinity estimate (log intensity, higher = more binding, comparable within an allelic series)"
same,binding signal,SIX6 [11],"9.33 upbm affinity estimate (log intensity, higher = more binding, comparable within an allelic series)"
same,binding signal,SIX6 [7],"9.85 upbm affinity estimate (log intensity, higher = more binding, comparable within an allelic series)"
same,binding signal,SIX6 [3],"11.1 upbm affinity estimate (log intensity, higher = more binding, comparable within an allelic series)"
same,binding signal,SIX6 [4],"11.1 upbm affinity estimate (log intensity, higher = more binding, comparable within an allelic series)"
AATACGAT,binding signal,SIX6 [1],"10.6 upbm affinity estimate (log intensity, higher = more binding, comparable within an allelic series)"
same,binding signal,HOXA7 [12],"9.45 upbm affinity estimate (log intensity, higher = more binding, comparable within an allelic series)"
same,binding signal,SIX6 [2],"10.5 upbm affinity estimate (log intensity, higher = more binding, comparable within an allelic series)"
same,binding signal,SIX6 [11],"9.88 upbm affinity estimate (log intensity, higher = more binding, comparable within an allelic series)"
same,binding signal,SIX6 [7],"10.3 upbm affinity estimate (log intensity, higher = more binding, comparable within an allelic series)"
same,binding signal,SIX6 [8],"10.5 upbm affinity estimate (log intensity, higher = more binding, comparable within an allelic series)"
same,binding signal,SIX6 [13],"10.1 upbm affinity estimate (log intensity, higher = more binding, comparable within an allelic series)"
same,binding signal,SIX6 [3],"10.5 upbm affinity estimate (log intensity, higher = more binding, comparable within an allelic series)"
same,binding signal,SIX6 [9],"10.7 upbm affinity estimate (log intensity, higher = more binding, comparable within an allelic series)"
same,binding signal,SIX6 [4],"10.5 upbm affinity estimate (log intensity, higher = more binding, comparable within an allelic series)"
same,binding signal,SIX6 [5],"10.3 upbm affinity estimate (log intensity, higher = more binding, comparable within an allelic series)"
same,binding signal,SIX6 [10],"10.5 upbm affinity estimate (log intensity, higher = more binding, comparable within an allelic series)"
same,binding signal,SIX6 [6],"10.4 upbm affinity estimate (log intensity, higher = more binding, comparable within an allelic series)"
same,binding signal,HOXA7 [14],"8.84 upbm affinity estimate (log intensity, higher = more binding, comparable within an allelic series)"
GGTGTCAC,binding signal,SIX6 [1],"10.3 upbm affinity estimate (log intensity, higher = more binding, comparable within an allelic series)"
same,binding signal,SIX6 [7],"9.69 upbm affinity estimate (log intensity, higher = more binding, comparable within an allelic series)"
same,binding signal,SIX6 [3],"11.1 upbm affinity estimate (log intensity, higher = more binding, comparable within an allelic series)"
same,binding signal,SIX6 [4],"11.1 upbm affinity estimate (log intensity, higher = more binding, comparable within an allelic series)"
AGTTGTAT,binding signal,SIX6 [1],"10.2 upbm affinity estimate (log intensity, higher = more binding, comparable within an allelic series)"
same,binding signal,SIX6 [2],"10.2 upbm affinity estimate (log intensity, higher = more binding, comparable within an allelic series)"
same,binding signal,SIX6 [7],"10.1 upbm affinity estimate (log intensity, higher = more binding, comparable within an allelic series)"
same,binding signal,SIX6 [10],"10.3 upbm affinity estimate (log intensity, higher = more binding, comparable within an allelic series)"
same,binding signal,SIX6 [6],"10.2 upbm affinity estimate (log intensity, higher = more binding, comparable within an allelic series)"
GATATACA,binding signal,SIX6 [1],"11.1 upbm affinity estimate (log intensity, higher = more binding, comparable within an allelic series)"
same,binding signal,SIX6 [7],"10.9 upbm affinity estimate (log intensity, higher = more binding, comparable within an allelic series)"
same,binding signal,SIX6 [13],"10.4 upbm affinity estimate (log intensity, higher = more binding, comparable within an allelic series)"
same,binding signal,SIX6 [6],"10.9 upbm affinity estimate (log intensity, higher = more binding, comparable within an allelic series)"
ACAATACT,binding signal,SIX6 [1],"10.3 upbm affinity estimate (log intensity, higher = more binding, comparable within an allelic series)"
same,binding signal,SIX6 [2],"10.2 upbm affinity estimate (log intensity, higher = more binding, comparable within an allelic series)"
same,binding signal,SIX6 [7],"10.2 upbm affinity estimate (log intensity, higher = more binding, comparable within an allelic series)"
same,binding signal,SIX6 [8],"10.4 upbm affinity estimate (log intensity, higher = more binding, comparable within an allelic series)"
same,binding signal,SIX6 [13],"10.1 upbm affinity estimate (log intensity, higher = more binding, comparable within an allelic series)"
same,binding signal,SIX6 [3],"10.3 upbm affinity estimate (log intensity, higher = more binding, comparable within an allelic series)"
same,binding signal,SIX6 [9],"10.5 upbm affinity estimate (log intensity, higher = more binding, comparable within an allelic series)"
same,binding signal,SIX6 [4],"10.3 upbm affinity estimate (log intensity, higher = more binding, comparable within an allelic series)"
same,binding signal,SIX6 [5],"10.2 upbm affinity estimate (log intensity, higher = more binding, comparable within an allelic series)"
same,binding signal,SIX6 [10],"10.2 upbm affinity estimate (log intensity, higher = more binding, comparable within an allelic series)"
same,binding signal,SIX6 [6],"10.2 upbm affinity estimate (log intensity, higher = more binding, comparable within an allelic series)"

# Source: PMC11006913
